{
  "source": "PubChem BioAssay (NCATS)",
  "note": "“And” between values parts separate entries of the source, which are not always exact repeats. Equal values may be shown once. Results filed as inconclusive are left out. A number with no mark means an inactive call. The source made the active and inactive calls. Unless noted, calls follow the shape of the full dose curve.",
  "data": [
    {"test_system": "not listed separately", "test": "AP1 Signaling Pathway (AID 357; active = well fitted curve in either direction with a large enough effect, not every such curve was filed as active; also: % is scaled to controls: 0 for no effect and ±100 for the full control effect)", "settings": "ME-180 AP-1-bla reporter, EGF-induced, beta-lactamase ratio, 5 h; series mostly up to 17.2 µM; activity change, negative = inhibition: at the top concentration", "how_it_was_run": "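ME-180 cells with beta-lactamase reporter under AP-1 response element, stimulated with EC50 EGF; compounds tested in titration series, 5 h at 37 °C. CCF4 substrate added 2.5 h at room temperature; 460/530 nm emission ratio gave %activity and AC50.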", "units": {"activity change, negative = inhibition": "%"}, "values": [
      {"smiles": "CC(=O)N[C@@H](CS)C(=O)O", "activity change, negative = inhibition": 8.13},
      {"smiles": "O=C(O)c1cc(-c2ccccc2)nc2ccccc12", "activity change, negative = inhibition": 7.26},
      {"smiles": "CC[C@]1(O)C[C@@H]2CN(CCc3c([nH]c4ccccc34)[C@@](C(=O)OC)(c3cc4c(cc3OC)N(C)[C@H]3[C@@](O)(C(=O)OC)[C@H](OC(C)=O)[C@]5(CC)C=CCN6CC[C@]43[C@@H]65)C2)C1", "activity change, negative = inhibition": 27.8},
      {"smiles": "CC(C)(C)c1ccc(C(O)CCCN2CCC(C(O)(c3ccccc3)c3ccccc3)CC2)cc1", "note": "(stereo not given)", "activity change, negative = inhibition": 11},
      {"smiles": "Nc1ncnc2c1ncn2[C@@H]1O[C@@H](CO)[C@H](O)[C@H]1O", "activity change, negative = inhibition": -10.5},
      {"smiles": "CC(C(=O)O)c1ccc(-c2ccccc2)c(F)c1", "note": "(stereo not given)", "activity change, negative = inhibition": 3.32},
      {"smiles": "O=C1C[C@@H](c2ccc(O)cc2)Oc2cc(O)cc(O)c21", "activity change, negative = inhibition": -12.1},
      {"smiles": "COc1ccc2c3c1OC1C[C@@H](O)C=C[C@@]31CCN(C)C2", "note": "(stereo not given in full)", "activity change, negative = inhibition": 5.59},
      {"smiles": "CC(C)NCC(O)COc1cccc2[nH]ccc12", "note": "(stereo not given)", "activity change, negative = inhibition": 7.92}
    ]},
    {"target": "Cytochrome P450 1A2 (Homo sapiens) (UniProt P05177)", "sequence (P05177 whole entry, looked up)": "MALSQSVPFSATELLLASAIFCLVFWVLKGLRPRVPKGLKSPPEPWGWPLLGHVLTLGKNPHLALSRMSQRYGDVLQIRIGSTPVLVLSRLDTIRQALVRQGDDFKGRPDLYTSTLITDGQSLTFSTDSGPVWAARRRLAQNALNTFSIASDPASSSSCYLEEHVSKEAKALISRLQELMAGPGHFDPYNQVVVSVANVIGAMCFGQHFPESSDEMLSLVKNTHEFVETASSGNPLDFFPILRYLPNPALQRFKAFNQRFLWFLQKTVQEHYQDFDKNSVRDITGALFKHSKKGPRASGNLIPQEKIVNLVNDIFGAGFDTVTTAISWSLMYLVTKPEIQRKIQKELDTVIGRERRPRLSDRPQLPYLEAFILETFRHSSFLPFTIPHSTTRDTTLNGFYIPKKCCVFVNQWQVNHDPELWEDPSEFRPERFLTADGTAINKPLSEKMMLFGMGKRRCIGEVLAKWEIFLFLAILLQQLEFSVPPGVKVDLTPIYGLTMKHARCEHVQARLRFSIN", "test": "p450-cyp1a2 (AID 410); also: potency is read from the fitted curve at half-maximal effect;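 as to activity change, negative = inhibition: -100% = full effect of reference inhibitor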", "settings": "recombinant CYP1A2, luciferin-ME demethylation, luminescence; series mostly up to 57 µM; activity change, negative = inhibition: at the top concentration", "how_it_was_run": "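20nM CYP1A2, 100uM Luciferin-ME (=Km), 100mM KPO4; cpd 10 min RT; +NADPH regen, 60 min RT; stop/detect 20 min; luminescence. Normalized to furafylline 57 uM = full inhibition.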", "units": {"activity change, negative = inhibition": "%"}, "values": [
      {"smiles": "COc1ccc(Cc2nccc3cc(OC)c(OC)cc23)cc1OC", "Potency": "25.1 µM (active) and 10 µM (active) and 31.6 µM (active)"},
      {"smiles": "CC1(C)CCC2=C(O1)c1ccccc1C(=O)C2=O", "Potency": "3.98 µM (active)"},
      {"smiles": "CS(=O)c1ccc(-c2nc(-c3ccc(F)cc3)c(-c3ccncc3)[nH]2)cc1", "note": "(stereo not given)", "Potency": "631 nM (active) and 3.98 µM (active)"},
      {"smiles": "O=c1cc(-c2ccccc2)oc2cc(O)c(O)c(O)c12", "Potency": "398 nM (active) and 501 nM (active)"},
      {"smiles": "CCCCCCCCCCCC1=C(O)C(=O)C=C(O)C1=O", "Potency": "inactive"},
      {"smiles": "COc1cccc(-c2cc(=O)c3ccccc3o2)c1N", "Potency": "3.16 µM (active) and 200 nM (active)"},
      {"smiles": "CC(C)[C@H](CO)Nc1nc(Nc2ccc(C(=O)O)c(Cl)c2)c2ncn(C(C)C)c2n1", "activity change, negative = inhibition": -16.8},
      {"smiles": "COc1ccc(-c2coc3cc(O)ccc3c2=O)cc1", "Potency": "0.631 µM (active)"}
    ]},
    {"test_system": "not listed separately", "test": "Cell Viability - BJ (AID 421);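 also: potency is read from the fitted curve at half-maximal effect; cells exposed to compound for 40 hours at 37 °C before readout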", "settings": "BJ fibroblast viability, qHTS", "how_it_was_run": "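Normal human BJ foreskin fibroblasts, 1500/well in complete medium, treated 40 hr at 37 °C. Cellular ATP by CellTiter-Glo luminescence; normalized to DMSO and 100 uM tamoxifen, AC50 from Hill fit.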", "values": [
      {"smiles": "O=C(O)Cc1cccc2ccccc12", "Potency": "> 92 µM"},
      {"smiles": "O=c1cc(-c2ccc(O)cc2)oc2cc(O)cc(O)c12", "Potency": "> 92 µM"},
      {"smiles": "CCn1cc(C(=O)O)c(=O)c2ccc(C)nc21", "Potency": "> 92 µM"},
      {"smiles": "CC(=O)O[C@]1(C(C)=O)CC[C@H]2[C@@H]3C=C(Cl)C4=CC(=O)[C@@H]5C[C@@H]5[C@]4(C)[C@H]3CC[C@@]21C", "Potency": "> 92 µM"},
      {"smiles": "O=c1[nH]cnc2c1ncn2[C@H]1CC[C@@H](CO)O1", "Potency": "> 92 µM"},
      {"smiles": "O=c1c(O)c(-c2ccc(O)cc2)oc2cc(O)cc(O)c12", "Potency": "> 92 µM"},
      {"smiles": "CC1=C(/C=C/C(C)=C/C=C/C(C)=C/C(=O)Nc2ccc(O)cc2)C(C)(C)CCC1", "Potency": "30.8 µM (active)"},
      {"smiles": "CN(C)CCC(c1ccccc1)c1ccccn1", "note": "(stereo not given)", "Potency": "> 92 µM"}
    ]}
  ]
}
